An excerpt weighted towards active compounds, which were near 19% of everything screened.
TDP1 cell CPT: DT40-hTDP1 cell growth loss with CPT | Potency, µM (highest dose often 46.2 µM), for the others: at the top dose activity change, negative = growth inhibition, most hits filed as inhibitors | hit rate 12% among 420,000 | chicken DT40 Tdp1-/-;hTDP1 cells + 20 nM CPT, ATP luminescence, 48 h; further: potency means the concentration at half of the fitted maximal effect; nearly all actives have a fitted effect of over 55% in size
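Cell growth measured by CellTiter-Glo luminescence after a minimum 48 h, 37 C compound exposure with 20 nM CPT in Tdp1-knockout DT40 cells stably expressing hTDP1, seeded 400/well; qHTS titration format.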
HT1080 IDH1KD tx: HT-1080 IDH1 knockdown cell toxicity (counter line); Potency, µM (top dose mostly 46.1 µM), for inactives: at the top dose activity, negative = toxicity, hits mostly cytotoxic; hit rate 2% among 360,000; HT-1080 IDH1 knockdown viability, ATP luminescence, 48 h;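 further: potency means the concentration at half of the fitted maximal effect; 0% = DMSO wells and -100% = cell-free medium wells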
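After a 2 h attachment period, IDH1KD HT-1080 cells took pin-transferred compound for 48 h at 37 °C; ATP-based luminescence after 10 min room-temperature reagent incubation reported viability.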
IL-1B inflam inh: blocks inflammasome-driven IL-1 beta release | hit rate 4.7% among 360,000 | THP-1 LPS/ATP IL-1B secretion, AlphaLISA, 16 h; stronger effect = lower value | activity change, % at 57.5 µM | AID 743279; in the data active means activity change below about -50%; inconclusive means mostly about -30% to -49%
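Secreted IL-1B measured by AlphaLISA bead assay after 16 h compound exposure of THP-1 cells; compounds (final up to 57.5 uM) added 1 h before LPS (250 ng/mL) and ATP (1.25 mM) stimulation; lower signal means less secretion.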
ELG1 DNA repair: inhibitors of ELG1-dependent DNA repair in HEK293T cells; Potency, µM (highest dose often 46.1 µM), inactives show at the top dose activity change, negative = inhibition, actives largely listed as inhibitors; HEK293T ELG1-luciferase reporter, luminescence, 16 h; DNA damage induced by 5-fluorouridine; hit rate 2.3% among 330,000; further: potency means the concentration at half of the fitted maximal effect; nearly all actives have a fitted effect of over 55% in size
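Reporter activity after DNA damage by 5-fluorouridine is monitored. Compound-treated cells incubate 16 hr at 37 °C, then ONE-Glo is added for 30 min before luminescence reading.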
TDP1 cell noCPT: qHTS for Inhibitors of human tyrosyl-DNA phosphodiesterase 1 (TDP1): qHTS in cells in absence of CPT | DT40 Tdp1-/- hTDP1 cells, no CPT, ATP luminescence, 48 h | Potency, µM (titrated, usually from 46.2 µM), without a hit: at the highest dose activity change, negative = growth inhibition, actives largely listed as inhibitors | hit rate 15% among 420,000; further: potency means the concentration at half of the fitted maximal effect; nearly all actives have a fitted effect of over 55% in size
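Stably hTDP1-transfected Tdp1-null chicken DT40 cells were treated with library compounds minus camptothecin and grown for at least 48 hr at 37 °C, after which cellular ATP was quantified by luminescence.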
HT1080-NT tox: kills 2HG-producing HT-1080-NT fibrosarcoma cells. HT-1080-NT fibrosarcoma viability, CellTiter-Glo ATP luminescence, 48 h. Potency, µM (titrated, usually from 46.1 µM), without a hit: at the highest dose activity, negative = less viability, actives largely listed as cytotoxic. hit rate 1.6% among 360,000;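 further: NT is the 2HG producing partner of a matched IDH1 knockdown line; potency means the concentration at half of the fitted maximal effect; 0% = DMSO-treated cells and -100% = media-only wells without cells; nearly all actives have a fitted effect of over 55% in size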
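Viability of the 2HG-overproducing fibrosarcoma line after 48 hours of compound exposure at 37 degrees C was determined by luminescence with CellTiter-Glo, and concentration-effect curves were then fitted and categorized.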
An asterisk follows results filed as active; ? = inconclusive; · = no result shown. Unless noted, the call rests on the fitted dose curve; in most records, active means well fitted curve in the direction sought with a large enough effect; inconclusive means small, poorly fitted or top-dose-only effect, or another doubt; inactive means no such curve, though single readings can be large; an effect the other way counts as inactive or inconclusive. Unless noted, on the % scale 0 is the no-effect control and ±100 the full control effect.

SMILES | TDP1 cell CPT | HT1080 IDH1KD tx | IL-1B inflam inh | ELG1 DNA repair | TDP1 cell noCPT | HT1080-NT tox
COc1ccc(-c2nc(SCC(=O)Nc3ccc4c(c3)OCO4)c(-c3ccc(OC)cc3)[nH]2)cc1 | -19% | · | · | · | -27% | ·
Cc1cc(C)nc(SCC(=O)Nc2ccnc3ccccc23)n1 | 1.6µM* | -13% | ? | ? | 0.65µM* | 1%
Cc1ccc(Cc2c(-c3ccc(C)cc3)nc3ccc(Br)cn23)cc1 | 21µM* | -29% | 47 | · | 23µM* | ?
CCn1c(=O)c2cc(C(=O)NCCOC)sc2c2ccccc21 | ? | 6% | ? | ? | ? | 14%
CCCCc1ccc(NC(=S)Nc2cccnc2)cc1 | 0% | -1% | 14 | 1% | -18% | 7%
CNc1cc(-c2cccc(C(=O)N3CCOCC3)c2)ncn1 | 7% | 19% | -1 | · | 1% | 24%
COc1ccc(/C=C2\CCC/C(=C\C=N\N(C)C)C2=O)cc1 | ? | -25% | -59* | 11% | ? | -24%
Cc1cc(C)c2ccc3c(C)c(C)nc3c2[nH]1 | ? | ? | -1 | ? | 21µM* | ?
CSc1cccc(NC(=O)C2CCCN(S(C)(=O)=O)C2)c1 (stereo not drawn) | -15% | 0% | -19 | · | -25% | -6%
Cc1ccc(NC(=O)CN(C)C(=O)C2CC(=O)N(Cc3ccccc3)C2)cc1 (stereo not drawn) | -5% | -1% | 16 | 0% | 9% | -9%
COc1ccc(OCC(=O)NCC(c2ccc(OC)cc2)N2CCCCC2)cc1 (stereo not drawn) | -16% | -1% | 0 | 16% | 6% | 0%
Cc1ccc(Cl)c2c1NC(=O)C2=O | ? | 0% | 12 | ? | ? | -6%
OC(CNCc1ccccc1)Cn1ccc2ccccc21 (stereo not drawn) | -19% | 1% | -50* | -7% | -8% | -3%
O=C(C1=NNCC1c1ccc(Cl)cc1)C1CO1 (stereo not drawn) | 8.2µM* | -9% | -67* | ? | ? | -2%
CC(=O)Oc1ccc(C)cc1 | 10% | · | · | · | 0% | ·
C[Se]CC[C@H](N)C(=O)O | 8% | · | · | · | -27% | ·
CC(C)(C)NC(=S)Nc1cccc(C(F)(F)F)c1 | ? | ? | -90* | 12µM* | 26µM* | -19%
COc1cc(-c2nnc(NC(=O)CS(=O)(=O)c3ccc(F)cc3)o2)cc(OC)c1OC | 6% | 1% | 16 | 13% | 7% | 2%
c1ccc(-n2nnnc2Oc2ccc(-n3ccnc3)cc2)cc1 | -13% | 6% | -64* | -19% | -9% | 9%
O=C(NCCN1CCOCC1)c1cc(-c2ccco2)on1 | 15µM* | 10% | 3 | ? | 15µM* | 4%
COc1ccc(NC(=O)c2cc(-c3cc(Cl)ccc3C)n[nH]2)cc1OC | ? | -25% | -52* | · | ? | -20%
Cc1cnc(NS(=O)(=O)c2ccc(N)cc2)nc1-c1ccccc1O | 0% | -5% | -27 | · | 12% | -6%
Cc1ccccc1Cn1c(C)c(C(=O)N(C)Cc2ccc(F)cc2)sc1=O | ? | 5% | -19 | · | 18µM* | 9%
COc1cc(NC(=O)C2CCN(S(=O)(=O)c3cccs3)CC2)cc(OC)c1 | 18µM* | -11% | -14 | ? | ? | -1%
C#CCOCCOCCOCCNc1nc(N2CCN(C(=O)CCCCCCCCCCNC(=O)Cn3cc(CCCCCN)nn3)CC2)nc(N2CCN(C(=O)CCCCCCCCCCNC(=O)[C@H]([C@@H](C)CC)n3cc(CCCCN=C(N)N)nn3)CC2)n1 | 21µM* | ? | -110* | ? | ? | ?
SMILES | TDP1 cell CPT | HT1080 IDH1KD tx | IL-1B inflam inh | ELG1 DNA repair | TDP1 cell noCPT | HT1080-NT tox
COc1ccc(S(=O)(=O)n2cnc3cc(C)c(C)cc32)cc1 | ? | -12% | -6 | 13µM* | ? | -2%
O=C(/C=C/c1ccccc1)Nc1cccc(C(=O)NCCCc2ccccc2)c1 | ? | -5% | 3 | · | ? | -4%
O=C(O)Cn1ccc2cc(S(=O)(=O)N3CCCCC3)ccc21 | 0% | 14% | 2 | · | -3% | 12%
Cc1cc(-n2c(C)cc(C(=O)CSc3ncnc4ccccc34)c2C)no1 | 1.8µM* | ? | -13 | -12% | 1.2µM* | -27%
COc1cc2nc(N3CCCCC3)nc(NC3CCN(C)CC3)c2cc1OC | 7.9µM* | 11µM* | · | · | 7.9µM* | 20µM*
Cc1ccc(O)c(C(=O)CC(=O)c2ccccc2Cl)c1 | 2.3µM* | 12µM* | 0 | 2% | 4.6µM* | ?
Cc1ccc(CNC(=O)CCc2c(C)nc3c4c(C)cc(C)nc4nn3c2C)cc1 | -18% | · | · | · | -25% | ·
COc1ccc(C(=O)c2coc3c2C(=O)C(=O)c2ccccc2-3)cc1 | 2.6µM* | ? | 13 | ? | 4.6µM* | ?
CC(C)CC(NC(=O)OCc1ccccc1)C(=O)NC(Cc1ccccc1)C(=O)CCl (stereo not drawn) | 4.6µM* | ? | -100* | · | 2.9µM* | ?
COC(=O)c1c(NC(=O)/C=C/c2ccc(OC)cc2)sc2c1CCC2 | 10% | · | · | · | -2% | ·
COc1ccc(S(=O)(=O)Nc2cc(Cl)ccc2OC)cc1 | 2.3µM* | ? | 36 | ? | 2.3µM* | 6.5µM*
CCOC(=O)NC(=O)CSc1nnc(C2CC2)n1Cc1ccco1 | -9% | 23% | 30 | 9% | -25% | 14%
COc1cc(OC)c(/C=C/c2cc3c4ccccc4ccc3[n+](C)c2)c(OC)c1 | -117% | · | · | · | ? | ·
O=C(NCCN1CCOCC1)c1ccc2c(c1)N(Cc1c(F)cccc1Cl)C(=O)c1ccccc1S2 | ? | -2% | 0 | 16% | ? | -18%

Compound activity from PubChem.
